In experiment [1] the target is Fibroblast growth factor receptor 4 (Homo sapiens) (UniProt P22455). The conditions noted are these: at 1 µM.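 Further: reported figure is the averaged percent inhibition of FGFR4, from the GSK PKIS kinase screening panel.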
The target of experiment [2] is Tyrosine-protein kinase Fgr (Homo sapiens) (UniProt P09769). The conditions noted are these: at 0.1 µM.
Experiment [3] shares this target. As to conditions: at 1 µM.
The target of experiment [4] is Vascular endothelial growth factor receptor 1 (Homo sapiens) (UniProt P17948). The conditions noted are these: at 0.1 µM.
Sequence of Vascular endothelial growth factor receptor 1 (Homo sapiens) (P17948 whole entry): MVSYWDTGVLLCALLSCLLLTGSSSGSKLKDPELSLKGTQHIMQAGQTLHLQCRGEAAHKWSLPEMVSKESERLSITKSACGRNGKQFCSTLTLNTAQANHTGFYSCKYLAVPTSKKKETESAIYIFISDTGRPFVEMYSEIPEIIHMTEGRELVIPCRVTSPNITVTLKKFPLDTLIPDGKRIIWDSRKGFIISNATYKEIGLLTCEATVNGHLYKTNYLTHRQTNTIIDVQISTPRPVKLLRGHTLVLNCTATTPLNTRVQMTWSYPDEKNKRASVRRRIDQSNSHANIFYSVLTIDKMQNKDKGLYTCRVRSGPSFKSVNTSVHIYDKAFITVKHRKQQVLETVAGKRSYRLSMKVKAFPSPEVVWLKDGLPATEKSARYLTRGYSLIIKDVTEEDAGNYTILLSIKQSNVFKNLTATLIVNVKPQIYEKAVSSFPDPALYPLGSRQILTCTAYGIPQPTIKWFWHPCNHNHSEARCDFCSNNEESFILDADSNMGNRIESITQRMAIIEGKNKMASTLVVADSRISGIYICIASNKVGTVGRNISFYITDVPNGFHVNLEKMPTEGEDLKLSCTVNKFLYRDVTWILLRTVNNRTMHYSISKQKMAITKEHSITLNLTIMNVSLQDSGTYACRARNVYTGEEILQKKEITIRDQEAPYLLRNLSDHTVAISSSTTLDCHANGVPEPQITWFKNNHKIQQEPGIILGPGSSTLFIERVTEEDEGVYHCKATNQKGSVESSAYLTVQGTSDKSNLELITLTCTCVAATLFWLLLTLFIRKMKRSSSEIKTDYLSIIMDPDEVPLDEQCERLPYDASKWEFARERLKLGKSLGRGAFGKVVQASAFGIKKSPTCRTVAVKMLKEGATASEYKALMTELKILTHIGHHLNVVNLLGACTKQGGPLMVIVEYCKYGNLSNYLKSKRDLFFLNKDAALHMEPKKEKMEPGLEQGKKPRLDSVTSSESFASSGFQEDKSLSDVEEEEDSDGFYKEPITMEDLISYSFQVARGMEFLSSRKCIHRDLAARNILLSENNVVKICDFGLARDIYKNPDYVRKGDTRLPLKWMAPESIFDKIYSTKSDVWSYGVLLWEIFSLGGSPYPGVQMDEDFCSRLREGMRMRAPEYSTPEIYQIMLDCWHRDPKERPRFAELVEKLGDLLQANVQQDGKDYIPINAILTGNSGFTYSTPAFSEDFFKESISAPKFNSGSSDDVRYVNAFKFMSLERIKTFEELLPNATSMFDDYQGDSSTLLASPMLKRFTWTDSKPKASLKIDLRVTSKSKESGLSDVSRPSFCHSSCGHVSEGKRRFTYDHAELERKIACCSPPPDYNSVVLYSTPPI
For experiment [5] the target is unchanged. The conditions noted are these: at 1 µM.
Experiment [6] deals with Receptor-type tyrosine-protein kinase FLT3 (Homo sapiens) (UniProt P36888). As to conditions: at 0.1 µM.
For experiment [7] the target is unchanged. As to conditions: at 1 µM.
Experiment [8] has as its system T1, Receptor-type tyrosine-protein kinase FLT3 (Homo sapiens), P36888 [D835Y].
T1 sequence (whole entry): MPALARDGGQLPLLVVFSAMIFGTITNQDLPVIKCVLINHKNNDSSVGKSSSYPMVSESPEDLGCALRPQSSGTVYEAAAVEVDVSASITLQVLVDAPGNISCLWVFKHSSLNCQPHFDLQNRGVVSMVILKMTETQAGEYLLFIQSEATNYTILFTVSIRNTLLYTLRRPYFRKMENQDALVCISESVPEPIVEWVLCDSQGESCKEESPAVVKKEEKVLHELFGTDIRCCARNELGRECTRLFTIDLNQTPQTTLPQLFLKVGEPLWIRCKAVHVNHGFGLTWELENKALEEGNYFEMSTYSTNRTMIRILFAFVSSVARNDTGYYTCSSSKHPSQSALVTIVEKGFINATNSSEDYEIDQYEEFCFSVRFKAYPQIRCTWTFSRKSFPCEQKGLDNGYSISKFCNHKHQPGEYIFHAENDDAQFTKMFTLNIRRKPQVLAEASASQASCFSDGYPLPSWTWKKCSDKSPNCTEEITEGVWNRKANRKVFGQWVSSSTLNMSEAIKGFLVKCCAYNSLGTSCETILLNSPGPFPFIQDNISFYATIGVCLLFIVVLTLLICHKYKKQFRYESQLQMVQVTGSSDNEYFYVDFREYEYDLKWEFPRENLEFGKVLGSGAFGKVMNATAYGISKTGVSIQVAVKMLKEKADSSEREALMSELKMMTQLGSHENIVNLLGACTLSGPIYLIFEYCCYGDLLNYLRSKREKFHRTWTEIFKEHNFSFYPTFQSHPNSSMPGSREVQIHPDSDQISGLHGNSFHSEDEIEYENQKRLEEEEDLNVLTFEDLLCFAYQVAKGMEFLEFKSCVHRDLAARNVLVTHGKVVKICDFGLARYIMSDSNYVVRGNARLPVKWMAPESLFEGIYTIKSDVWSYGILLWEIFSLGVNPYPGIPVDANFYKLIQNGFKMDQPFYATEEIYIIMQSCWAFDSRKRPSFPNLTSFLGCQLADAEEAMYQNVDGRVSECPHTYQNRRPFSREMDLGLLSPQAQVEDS
The conditions noted are these: at 0.1 µM.

Experiment [9] deals with Non-receptor tyrosine-protein kinase TYK2 (Homo sapiens) (UniProt P29597). The conditions noted are these: at 1 µM.
Sequence of Non-receptor tyrosine-protein kinase TYK2 (Homo sapiens) (P29597 whole entry): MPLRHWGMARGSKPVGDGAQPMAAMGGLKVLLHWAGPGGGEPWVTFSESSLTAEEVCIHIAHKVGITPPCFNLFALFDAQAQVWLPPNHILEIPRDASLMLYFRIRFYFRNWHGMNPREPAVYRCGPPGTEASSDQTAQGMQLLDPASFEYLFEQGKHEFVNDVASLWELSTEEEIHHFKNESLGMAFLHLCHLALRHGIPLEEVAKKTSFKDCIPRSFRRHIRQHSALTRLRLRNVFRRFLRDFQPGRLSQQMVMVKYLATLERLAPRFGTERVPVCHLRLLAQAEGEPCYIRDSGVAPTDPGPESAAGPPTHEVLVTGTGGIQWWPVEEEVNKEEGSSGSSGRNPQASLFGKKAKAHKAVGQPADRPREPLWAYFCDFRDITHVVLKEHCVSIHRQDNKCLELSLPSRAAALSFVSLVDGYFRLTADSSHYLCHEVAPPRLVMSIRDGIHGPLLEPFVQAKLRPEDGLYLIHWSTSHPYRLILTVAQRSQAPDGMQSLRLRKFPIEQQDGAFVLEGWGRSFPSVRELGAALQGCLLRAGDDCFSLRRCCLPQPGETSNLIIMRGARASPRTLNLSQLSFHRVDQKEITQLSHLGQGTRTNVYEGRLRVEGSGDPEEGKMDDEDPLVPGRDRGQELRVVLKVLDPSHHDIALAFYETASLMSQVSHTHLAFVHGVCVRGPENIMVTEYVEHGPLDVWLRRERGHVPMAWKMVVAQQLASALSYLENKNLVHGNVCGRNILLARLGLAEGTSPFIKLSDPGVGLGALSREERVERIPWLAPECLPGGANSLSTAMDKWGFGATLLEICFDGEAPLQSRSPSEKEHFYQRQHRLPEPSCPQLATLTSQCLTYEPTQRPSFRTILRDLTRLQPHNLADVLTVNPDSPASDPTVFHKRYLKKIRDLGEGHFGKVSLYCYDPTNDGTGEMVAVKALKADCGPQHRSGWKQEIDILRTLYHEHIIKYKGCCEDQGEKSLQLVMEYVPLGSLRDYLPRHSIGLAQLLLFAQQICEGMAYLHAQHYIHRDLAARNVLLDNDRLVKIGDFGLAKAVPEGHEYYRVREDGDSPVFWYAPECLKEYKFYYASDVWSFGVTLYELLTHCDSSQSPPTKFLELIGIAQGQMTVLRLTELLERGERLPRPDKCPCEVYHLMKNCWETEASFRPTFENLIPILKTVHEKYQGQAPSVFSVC
Experiment [10] concerns the target T2, Tyrosine-protein kinase receptor TYRO3 (Homo sapiens) (UniProt Q06418).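 Further: reported percentages are averaged inhibition values of TYRO3 kinase activity.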
T2 sequence (whole entry): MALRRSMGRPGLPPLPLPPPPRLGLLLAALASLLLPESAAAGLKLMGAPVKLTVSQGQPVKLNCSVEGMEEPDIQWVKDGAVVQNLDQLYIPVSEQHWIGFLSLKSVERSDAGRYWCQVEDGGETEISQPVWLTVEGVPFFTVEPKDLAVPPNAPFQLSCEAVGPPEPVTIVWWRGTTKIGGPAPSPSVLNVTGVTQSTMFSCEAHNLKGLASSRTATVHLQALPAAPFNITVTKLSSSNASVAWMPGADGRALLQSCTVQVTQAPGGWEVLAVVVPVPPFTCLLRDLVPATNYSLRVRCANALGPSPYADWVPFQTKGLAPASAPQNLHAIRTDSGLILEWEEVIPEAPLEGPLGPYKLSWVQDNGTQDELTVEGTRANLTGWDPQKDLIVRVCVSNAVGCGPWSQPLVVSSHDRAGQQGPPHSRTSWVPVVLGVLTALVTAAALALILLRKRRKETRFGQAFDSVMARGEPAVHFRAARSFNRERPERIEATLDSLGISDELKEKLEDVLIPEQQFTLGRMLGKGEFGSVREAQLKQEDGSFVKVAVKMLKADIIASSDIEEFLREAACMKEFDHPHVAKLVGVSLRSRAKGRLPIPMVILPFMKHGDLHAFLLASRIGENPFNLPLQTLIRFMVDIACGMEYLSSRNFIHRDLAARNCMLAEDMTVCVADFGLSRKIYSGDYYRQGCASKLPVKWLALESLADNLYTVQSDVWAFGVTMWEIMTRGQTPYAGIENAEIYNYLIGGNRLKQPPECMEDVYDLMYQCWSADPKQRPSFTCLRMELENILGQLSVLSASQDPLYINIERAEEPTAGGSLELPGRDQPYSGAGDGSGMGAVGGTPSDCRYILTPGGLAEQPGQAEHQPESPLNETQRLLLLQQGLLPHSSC
As to conditions: at 0.1 µM.

We go through 19 molecules from ChEMBL document CHEMBL1961873, “Compounds: GSK PKIS; Assays: Nanosyn kinase panel” (2012).

What is called inhibition is the change of the read-out against control, counted positive when it falls.

Sequence of Tyrosine-protein kinase Fgr (Homo sapiens) (P09769 2-529 limits assumed): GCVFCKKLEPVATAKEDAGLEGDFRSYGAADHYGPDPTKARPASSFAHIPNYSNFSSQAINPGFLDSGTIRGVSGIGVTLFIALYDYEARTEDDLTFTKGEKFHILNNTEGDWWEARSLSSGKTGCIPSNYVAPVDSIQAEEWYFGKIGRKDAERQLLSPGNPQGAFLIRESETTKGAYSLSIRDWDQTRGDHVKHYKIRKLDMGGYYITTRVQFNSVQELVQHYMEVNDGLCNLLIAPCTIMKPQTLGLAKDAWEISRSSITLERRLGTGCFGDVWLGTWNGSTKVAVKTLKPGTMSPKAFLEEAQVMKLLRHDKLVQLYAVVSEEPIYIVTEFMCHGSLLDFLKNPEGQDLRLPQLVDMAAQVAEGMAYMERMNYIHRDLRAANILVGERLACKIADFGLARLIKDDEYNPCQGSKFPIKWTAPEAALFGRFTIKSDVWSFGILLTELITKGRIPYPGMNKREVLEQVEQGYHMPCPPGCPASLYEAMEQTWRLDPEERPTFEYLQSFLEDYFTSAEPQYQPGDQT
Sequence of Fibroblast growth factor receptor 4 (Homo sapiens) (P22455 22-802 limits assumed): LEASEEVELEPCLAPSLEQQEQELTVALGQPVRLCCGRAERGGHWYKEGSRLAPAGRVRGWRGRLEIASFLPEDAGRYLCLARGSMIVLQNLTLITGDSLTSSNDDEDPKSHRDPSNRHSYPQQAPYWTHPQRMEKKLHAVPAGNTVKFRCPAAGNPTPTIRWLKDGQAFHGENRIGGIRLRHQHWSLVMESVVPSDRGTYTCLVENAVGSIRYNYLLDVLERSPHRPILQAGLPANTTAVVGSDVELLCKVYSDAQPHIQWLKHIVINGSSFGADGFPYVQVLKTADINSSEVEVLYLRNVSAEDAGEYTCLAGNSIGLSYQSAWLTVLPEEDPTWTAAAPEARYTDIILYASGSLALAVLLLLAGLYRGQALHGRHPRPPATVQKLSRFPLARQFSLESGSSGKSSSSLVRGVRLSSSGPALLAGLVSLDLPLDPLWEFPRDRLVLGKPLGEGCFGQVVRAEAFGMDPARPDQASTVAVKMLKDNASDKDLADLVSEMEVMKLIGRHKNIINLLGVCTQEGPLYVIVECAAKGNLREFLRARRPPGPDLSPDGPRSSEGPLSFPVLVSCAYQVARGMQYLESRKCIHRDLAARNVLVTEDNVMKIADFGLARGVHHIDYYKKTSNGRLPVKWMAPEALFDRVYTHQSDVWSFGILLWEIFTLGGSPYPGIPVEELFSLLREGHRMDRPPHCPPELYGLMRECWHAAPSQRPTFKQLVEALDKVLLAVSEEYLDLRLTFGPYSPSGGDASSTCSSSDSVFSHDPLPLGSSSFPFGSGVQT

In the case of `c1ccc(-c2n[nH]cc2-c2ccnc(-c3ccc(OCCN4CCOCC4)cc3)c2)nc1`, the inhibition in [1] is 4.93%; in experiment [2], 4.14%; in experiment [3], 6.86%; in experiment [4], 3.88%; in [5] it was 15.6%; in experiment [6], -2.01%. Further, the inhibition in experiment [7] was 1.37%; in experiment [8], -0.15%; in [9] it was 1.87%; in experiment [10], -0.18%.

Consider `O=C1Nc2ccc(I)cc2C1=Cc1cc(Br)c(O)c(Br)c1`, for which the inhibition was 5.57% in experiment [1]; 0.14% in [2]; 3.52% in experiment [3]; -0.02% in experiment [4]; -1.49% in experiment [5]; 2.03% in experiment [6]. Further, the inhibition in experiment [7] is 5.54%; in experiment [8], -4.08%; in experiment [9], -0.2%; in experiment [10], 2.41%.

For the molecule `Fc1ccc(-c2ncn(C3CCNCC3)c2-c2ccnc(Oc3ccc4c(c3)OCO4)n2)cc1`, the inhibition in [1] turned out to be 0.91%; in [2], 3.23%; in experiment [3] it was 7.38%; in experiment [4] it was 0.92%; in [5], 2.35%; in [6], 4.05%. The inhibition was 7.47% in experiment [7], -0.87% in [8], -3.97% in experiment [9] and 1.93% in [10].

With `COc1ccc2cc(-c3c(-c4ccncc4)nc(-c4ccc([S+](C)[O-])cc4C)n3C)ccc2c1` (stereo not given), the inhibition is 2.85% in [1]; 0.53% in experiment [2]; 4.65% in experiment [3]; 0.86% in experiment [4]; 5.84% in experiment [5]; -0.09% in [6]. The inhibition is -1% in [7], 0.23% in [8], 0.94% in experiment [9] and 0.37% in experiment [10].

For the molecule `Cc1ccc(C(=O)NC2CCC2)cc1-c1ccc(C(=O)NCC2CC2)cc1`, the inhibition in experiment [1] was 1.12%; in experiment [2], 0.84%; in experiment [3] it was 4.82%; in [4], 1.31%; in experiment [5], -0.61%; in experiment [6] it was 0.07%. The inhibition in experiment [7] is 1.62%; in experiment [8], 0.48%; in experiment [9], -2.49%; in experiment [10] it was 1.07%.

Take `CN1CCN(CCCNc2nc3ccc(Oc4ccc(NC(=O)Nc5cc(C(F)(F)F)ccc5F)cc4)cc3[nH]2)CC1`: the inhibition in experiment [1] is -0.18%; in [2] it was 1.31%; in [3], 8.15%; in [4], 12.7%; in experiment [5] it was 40.7%; in experiment [6], 15%. The inhibition in experiment [7] was 61.2%; in experiment [8], -5.77%; in [9], 0.88%; in [10] it was 1.94%.

With `COc1cccc(-n2cnc3c(N/N=C/c4ccncc4)ncnc32)c1`, the inhibition in experiment [1] was -3.96%; in experiment [2], 6.79%; in [3], 19%; in experiment [4] it was -1.12%; in [5], 1.4%; in experiment [6] it was 0.88%. In addition, the inhibition turned out to be 6.95% in experiment [7], 7.7% in experiment [8], 3.46% in [9] and 1.07% in experiment [10].

As for `CS(=O)(=O)CCNCc1ccc(-c2ccc3ncnc(Nc4ccc(OCc5ccccc5)c(Br)c4)c3c2)o1`, the inhibition in [1] was -1.47%; in experiment [2], 4.84%; in experiment [3] it was 10.8%; in [4], -0.47%; in [5], 2.16%; in experiment [6], 4.34%. Besides, the inhibition in experiment [7] is 1.3%; in experiment [8] it was -8.89%; in experiment [9], -4.08%; in experiment [10], 2.52%.

As for `O=C(NCC1CC1)c1ccc(-c2cccc(C(=O)NC3CC3)c2)cc1`, the inhibition was 0.84% in experiment [1]; -0.78% in experiment [2]; 4.28% in experiment [3]; 2.16% in experiment [4]; 3.45% in experiment [5]; 1.49% in [6]. Moreover, the inhibition in experiment [7] was 3.46%; in experiment [8] it was 0.3%; in experiment [9] it was -5.6%; in experiment [10], 3.93%.

For the molecule `Cc1nnc(-c2ccc(C)c(-c3ccc(C(=O)NCc4ccc(Cl)cc4)cc3)c2)o1`, the inhibition in [1] was -3.75%; in [2], 4.76%; in experiment [3], 1.82%; in experiment [4], 2.48%; in experiment [5] it was 2.52%; in [6], 2.13%. In addition, the inhibition in experiment [7] is 0.77%; in [8], 2.22%; in experiment [9], -3.78%; in experiment [10], 2.85%.

In the case of `NS(=O)(=O)c1ccc(Nc2cc(-c3ccc(O)c(F)c3)n[nH]2)cc1`, the inhibition in [1] worked out at 0.53%; in experiment [2] it was 0.78%; in experiment [3], 13.7%; in experiment [4] it was 2.34%; in experiment [5], 14.3%; in experiment [6] it was 33.7%. Further, the inhibition is 79.4% in experiment [7], 5.5% in experiment [8], 5.71% in [9] and 8.31% in experiment [10].

For `CS(=O)(=O)CCNCc1cc(-c2cc3c(Nc4ccc(OCc5cccc(F)c5)c(Cl)c4)ncnc3s2)cs1`, the inhibition is 1.36% in experiment [1]; 2.51% in experiment [2]; 4.32% in experiment [3]; 0.1% in [4]; 0.78% in experiment [5]; 2.69% in experiment [6]. In addition, the inhibition in [7] was 6.93%; in experiment [8], -4.23%; in experiment [9] it was -4%; in [10] it was 2.21%.

For the molecule `O=C1NC(=O)C(c2cccc(Cl)c2)=C1Nc1ccc(Cl)c(C(=O)O)c1`, the inhibition in [1] came out at 1.23%; in experiment [2], 5.15%; in [3] it was 1.19%; in experiment [4] it was 2.61%; in [5], 7.03%; in experiment [6], 3.91%. Also, the inhibition in experiment [7] is 0.25%; in [8] it was -6.52%; in [9], -1.23%; in [10], 1.77%.

As for `C[C@@H](Oc1cc(-n2cnc3ccc(OCC4CCN(C)CC4)cc32)sc1C(N)=O)c1ccccc1Cl`, the inhibition was 4.52% in [1]; 2.78% in [2]; 13.7% in experiment [3]; 1.38% in [4]; -0.37% in experiment [5]; 6.77% in experiment [6]. Besides, the inhibition in experiment [7] was 16.1%; in [8], -8.99%; in experiment [9], -4.49%; in experiment [10] it was 2.99%.

With `O=C(Nc1n[nH]c2cc(-c3ccccc3)ccc12)C1CC1`, the inhibition is 0.83% in [1]; 1.51% in experiment [2]; 12.8% in experiment [3]; 3.64% in experiment [4]; 2.3% in experiment [5]; 0.48% in experiment [6]. Further, the inhibition in experiment [7] is 2.82%; in [8], -3.75%; in [9] it was -4.78%; in experiment [10], 3.71%.

In the case of `COc1cc(Nc2ncc3c(C)nc(-c4cccc(Oc5ccccc5)c4)n3n2)cc(OC)c1OC`, the inhibition was 1.97% in [1]; 0.02% in experiment [2]; 4.22% in [3]; 0.68% in experiment [4]; 2.1% in [5]; 3.86% in experiment [6]. Also, the inhibition in experiment [7] is 28.5%; in experiment [8], 3.72%; in experiment [9], -3.18%; in [10] it was 2%.

For `C#Cc1cccc(Nc2ncnc3ccc(OCCCCNCCS(C)(=O)=O)cc23)c1`, the inhibition in experiment [1] was -1.61%; in experiment [2], 10.5%; in experiment [3], 15.5%; in experiment [4] it was 2.51%; in [5], 4.95%; in [6], 1.29%. The inhibition in [7] is 2.94%; in experiment [8] it was 3.91%; in experiment [9] it was -1.47%; in experiment [10], 2.65%.

Consider `NS(=O)(=O)c1ccc(N/N=C2\C(=O)Nc3ccc(C(=O)NCCCn4ccnc4)cc32)cc1`, for which the inhibition in experiment [1] stood at 2.46%; in [2], 5.97%; in experiment [3] it was 13.4%; in experiment [4] it was 0.63%; in experiment [5], 5.48%; in experiment [6], 3.35%. Further, the inhibition in experiment [7] was 18.5%; in [8] it was 2.34%; in experiment [9] it was -1.72%; in experiment [10], 4.1%.

Take `NC(=O)c1ccc(Oc2nccc(-c3c(-c4ccc(F)cc4)ncn3C3CCNCC3)n2)cc1`: the inhibition in experiment [1] was 3.45%; in experiment [2], 1.87%; in [3], 3.62%; in experiment [4], 0.89%; in experiment [5], -0.43%; in [6], 2.76%. Besides, the inhibition in experiment [7] is 4.78%; in [8], 0.27%; in [9], -4.56%; in experiment [10], 2.41%.
